These results are taken from PubChem BioAssay AID922 (National Center for Advancing Translational Sciences (NCATS), 2007).

Each structure is given as a SMILES string. Inconclusive results are not listed. Active and inactive are the calls of the source. Calls follow the shape of the dose curve; as a rule, active = well fitted inhibition curve with a large enough effect in the signal ratio, with a control signal flat; inconclusive = small, poorly fitted or top-dose-only effect, or effect the other way; inactive = flat fitted curve, though single readings scatter; the % refers to the signal ratio.

The nature of the experiment: Confirmation Concentration-Response Assay for Identification of Small Molecule Antagonists of Stat Signaling Pathway. The conditions noted are these: SIE-bla cells, IL-6 stimulated, beta-lactamase ratio, 5 h. An excerpt:
NIH Molecular Libraries Screening Centers Network [MLSCN] NIH Chemical Genomics Center [NCGC] MLSCN Grant: None NCGC Assay Overview: This assay is a retest of actives identified from the Stat signaling pathway assay (PubChem AID 446). The Stat assay is cell-based and measures Interleukin 6 (IL-6) mediated modulation of a beta-lactamase reporter gene controlled by a STAT inducible element (SIE-bla cells, Invitrogen). IL-6 is a cytokine that signals via the JAK/STAT pathway and is implicated in cancer and inflammation. SIE-bla cells are induced by IL-6 at 40 pM EC50 and inhibited by the pan JAK inhibitor, 2-(1,1-Dimethylethyl)-9-fluoro-3,6-dihydro-7H-benz[h]-imidaz[4,5-f]isoquinolin-7-one, at approximately 10 nM IC50. Plated cells were incubated overnight and on the following day, stimulated with 40 pM IL-6 for 5 hrs. The assay was stimulated with an EC50 of IL-6 to retest inhibitors of STAT signaling.
NCGC Assay Protocol Summary: Cells were trypsinized, washed in assay medium (AM, OPTI MEM with 0.5% fetal bovine serum, 0.1 mM nonessential amino acids, 1 mM sodium pyruvate, 10mM HEPES pH 7.3, 100U/ml penicillin, and 100 ug/ml streptomycin) and suspended at […] in AM. Approximately 2500 cells in 5 uL/well was dispensed into 1536-well plates and the cells were incubated overnight at 37 C. 23 nL of compound were delivered by a pin tool and 1 uL of IL-6 (40 pM final concentration in AM) was added. After plates were incubated at 37 C for 5 hrs, 1uL of detector mix (LiveBLAzerTM, Invitrogen) was added, the plates incubated at room temperature for 2.5 hrs, and fluorescence intensity at 460 and 530 nm emissions was measured at 405 nm excitation by an Envision (Perkin Elmer).
Turning to `CC(C)C[C@H]1C(=O)N2CCC[C@H]2[C@]2(O)O[C@](NC(=O)[C@@H]3C=C4c5cccc6[nH]c(Br)c(c56)CC4N(C)C3)(C(C)C)C(=O)N12` (stereo partly specified), the Potency is 12.6 µM (active).

On to `CC(C)[C@H](CO)Nc1nc(Nc2cccc(Cl)c2)c2ncn(C(C)C)c2n1`, for which the Potency was 5.01 µM (active).

Take `CC[C@@H]1CN2CCc3cc(OC)c(OC)cc3[C@H]2C[C@@H]1C[C@@H]1NCCc2cc(OC)c(OC)cc21`: the Potency was 0.398 µM (active).

For the molecule `CCn1cnc2c(Nc3cccc(Cl)c3)nc(N[C@@H]3CCCC[C@H]3N)nc21`, the Potency is 3.98 µM (active).

Turning to `COc1ccc(C[C@@H]2C(=O)N[C@H](C)C(=O)N(C)[C@@H]3C(=O)N(C)[C@@H](Cc4ccc(O)c(c4)Oc4ccc(cc4)[C@H]3O)C(=O)N[C@@H](C)C(=O)N[C@H](C)C(=O)N2C)cc1`, the Potency was 0.398 µM (active).

As to `C[C@]1(C(=O)O)[C@@H]2CC[C@@H](O2)[C@@]1(C)C(=O)O`, the Potency was 10 µM (active).
